According to the supplement of paper PMC9694430:

What follows are compounds tested on LOC_OS01G10900-cb004 (assay: thermal shift delta Tm vs DMSO control; higher = stronger stabilization (binding)). Conditions: 12.5 µM; protein concentration 2 µM.
Method in brief: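 Compounds dissolved in DMSO were added to purified rice kinase domain constructs, which had been expressed in E. coli, for differential scanning fluorimetry. Each well held 19.5 μl of 2 μM kinase in 100 mM potassium phosphate pH 7.5, 150 mM NaCl, 10% glycerol and 5 × SYPRO Orange. Fluorescence was followed from 25°C to 95°C at a rate of 0.05°C/s. Shifts in Boltzmann-fitted melting temperature are triplicate means relative to DMSO-only protein.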
With `Oc1c2ccccc2c2c3c(cccc13)N=N2` the “thermal shift delta Tm” value was 3.61 °C.
In the case of `CSc1cccc(Nc2ncc3cc(-c4c(Cl)cccc4Cl)c(=O)n(C)c3n2)c1`, the “thermal shift delta Tm” value is reported as 1.7 °C.
In the case of `COc1cc(Nc2ncc(F)c(Nc3ccc4c(n3)NC(=O)C(C)(C)O4)n2)cc(OC)c1OC` [R406 (free base)], the “thermal shift delta Tm” value is reported as 0.13 °C.
With `Cc1cn(-c2cc(NC(=O)c3ccc(C)c(Nc4nccc(-c5cnccn5)n4)c3)cc(C(F)(F)F)c2)cn1` [Radotinib] the “thermal shift delta Tm” value was 2.41 °C.
In the case of `CN1CCN(Cc2ccc(-c3cnc4[nH]cc(-c5ccc6[nH]ccc6c5)c4c3)cc2)CC1`, the “thermal shift delta Tm” value is reported as 4.45 °C.
For `CONC(=O)c1ccccc1Nc1cc(Nc2cc(C)nn2C(C)C)ncc1Cl`, the “thermal shift delta Tm” value was 0.57 °C.
With `CNC(=O)c1cc(Oc2ccc(NC(=O)Nc3ccc(Cl)c(C(F)(F)F)c3)c(F)c2)ccn1` [Regorafenib (BAY 73-4506)] the “thermal shift delta Tm” value was 0.16 °C.
With `c1cc(-c2cnn3cc(-c4ccc(OCCN5CCCCC5)cc4)cnc23)ccn1` [Dorsomorphin 2HCl] the “thermal shift delta Tm” value was 8.66 °C.
`CCCCCCCCCC(=O)CC(O)S(=O)(=O)O` (stereo not drawn) [Sodium Houttuyfonate] was tested, and the “thermal shift delta Tm” value was 3.08 °C.
For `CC(C)[C@H](CO)Nc1nc(Nc2cccc(Cl)c2)c2ncn(C(C)C)c2n1` [Purvalanol A], the “thermal shift delta Tm” value was 0.07 °C.
In the case of `COc1ccc(Cl)c(Nc2nc3ccccc3nc2NS(=O)(=O)c2cccc(NC(=O)C(C)(C)N)c2)c1` [Pilaralisib (XL147)], the “thermal shift delta Tm” value is reported as 0.29 °C.
In the case of `CC(C)Oc1ccc(-c2nn([C@@H](C)c3oc4ccc(F)cc4c(=O)c3-c3cccc(F)c3)c3ncnc(N)c23)cc1F`, the “thermal shift delta Tm” value is reported as 0.72 °C.
For `O=C(/C=C/c1ccc2ccccc2n1)c1ccncc1`, the “thermal shift delta Tm” value was 1.49 °C.
